Measurements: ChEMBL document CHEMBL3988442, “University of Dundee, Small-Polar-MMV Screening Library” (2021)
For some assays here: Entries with a potency or affinity are not part of this list.

Experiments:
Set-up in all cases: scale not given: direction of the effect not stated beside the values
[1] = target: Protein translocase subunit SecA (Escherichia coli (strain K12)) (UniProt P10408); assay: Assay to Identify E. coli SecA ATPase Inhibitors; assay type: functional; conditions: 30 µM
[2] = target: T1, Ubiquitin-activating enzyme e1, putative (Leishmania donovani (strain BPK282A1)) (UniProt E9BSI1); assay: Leishmania donovani Ubiquitin Activating Enzyme (LdE1); assay type: functional; conditions: 30 µM
T1 sequence (whole entry): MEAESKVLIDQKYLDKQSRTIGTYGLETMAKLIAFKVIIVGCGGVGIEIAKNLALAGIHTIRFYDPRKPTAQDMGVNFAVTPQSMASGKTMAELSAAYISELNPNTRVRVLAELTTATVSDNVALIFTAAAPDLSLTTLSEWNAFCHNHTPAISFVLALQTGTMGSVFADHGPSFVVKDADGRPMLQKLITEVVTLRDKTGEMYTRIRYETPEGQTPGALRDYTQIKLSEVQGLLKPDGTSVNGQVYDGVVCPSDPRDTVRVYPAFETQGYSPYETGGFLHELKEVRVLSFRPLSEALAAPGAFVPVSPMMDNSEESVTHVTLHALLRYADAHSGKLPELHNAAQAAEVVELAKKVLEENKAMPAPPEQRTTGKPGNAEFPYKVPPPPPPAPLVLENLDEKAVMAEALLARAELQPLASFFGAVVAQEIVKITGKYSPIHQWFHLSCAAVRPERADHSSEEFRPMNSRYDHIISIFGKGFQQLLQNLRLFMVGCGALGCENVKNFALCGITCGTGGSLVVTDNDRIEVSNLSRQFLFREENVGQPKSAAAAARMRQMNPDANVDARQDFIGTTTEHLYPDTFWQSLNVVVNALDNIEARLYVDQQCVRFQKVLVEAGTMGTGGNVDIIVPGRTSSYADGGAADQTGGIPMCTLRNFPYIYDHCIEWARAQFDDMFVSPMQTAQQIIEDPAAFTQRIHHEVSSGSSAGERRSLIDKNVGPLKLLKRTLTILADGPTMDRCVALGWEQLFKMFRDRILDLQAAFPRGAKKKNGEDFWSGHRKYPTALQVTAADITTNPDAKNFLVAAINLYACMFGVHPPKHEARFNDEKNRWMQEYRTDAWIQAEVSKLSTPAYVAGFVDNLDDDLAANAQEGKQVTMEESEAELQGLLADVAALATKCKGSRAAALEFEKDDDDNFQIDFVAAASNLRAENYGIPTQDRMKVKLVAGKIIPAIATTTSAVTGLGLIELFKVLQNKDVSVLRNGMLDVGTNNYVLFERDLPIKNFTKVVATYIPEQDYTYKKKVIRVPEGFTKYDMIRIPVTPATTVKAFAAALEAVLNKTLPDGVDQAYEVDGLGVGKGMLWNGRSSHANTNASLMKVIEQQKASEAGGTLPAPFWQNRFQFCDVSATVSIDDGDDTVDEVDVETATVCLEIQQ

[3] = target: AMP-activated protein kinase, AMPK (Homo sapiens) (UniProt P54646+O43741+P54619+Q9UGJ0+Q9Y478+Q13131+Q9UGI9); assay: AMP-dependent Kinase enzyme assay. An in vitro enzyme assay that detects ADP turnover that is directly proportional to AMPK activity. This uses naive AMPK that is activated during the assay with MK-8722; assay type: functional; conditions: 30 µM
[4] = target: Sialic acid-binding Ig-like lectin 9 (Homo sapiens) (UniProt Q9Y336); assay: Hs-Siglec9 ALPHAscreen SOP 20170721; conditions: 10 µM
Trypanosoma cruzi = assay: Trypanosoma cruzi phosphomannomutase and mannose-1-phosphate guanylyltransferase assay; assay type: functional; conditions: 10 µM
[5] = target: T2, Arginase-2, mitochondrial (Homo sapiens) (UniProt P78540); assay: in vitro enzyme assay to detect the production of urea directly proportional to the activity of Arginase II; assay type: functional; conditions: 33.3 µM; note: in the data most compounds retested in dose-response had high values
T2 sequence (whole entry): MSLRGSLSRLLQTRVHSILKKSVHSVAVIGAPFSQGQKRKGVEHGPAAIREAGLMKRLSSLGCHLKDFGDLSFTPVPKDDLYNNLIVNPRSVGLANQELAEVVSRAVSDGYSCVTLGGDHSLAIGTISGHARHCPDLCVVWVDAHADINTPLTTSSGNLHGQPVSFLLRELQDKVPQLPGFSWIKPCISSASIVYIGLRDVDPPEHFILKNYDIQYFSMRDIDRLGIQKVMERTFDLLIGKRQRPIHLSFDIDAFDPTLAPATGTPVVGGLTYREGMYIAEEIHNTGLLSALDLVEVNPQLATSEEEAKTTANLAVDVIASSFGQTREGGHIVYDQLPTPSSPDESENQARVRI

[6] = target: T3, Proteasome subunit beta (Trypanosoma cruzi) (UniProt O96673); assay: Trypanosoma cruzi proteasome chymotrypsin-like activity (TcProtChymo) assay.; note: in the data most compounds retested in dose-response had high values; assay type: functional; conditions: 9.37 µM
T3 sequence (whole entry): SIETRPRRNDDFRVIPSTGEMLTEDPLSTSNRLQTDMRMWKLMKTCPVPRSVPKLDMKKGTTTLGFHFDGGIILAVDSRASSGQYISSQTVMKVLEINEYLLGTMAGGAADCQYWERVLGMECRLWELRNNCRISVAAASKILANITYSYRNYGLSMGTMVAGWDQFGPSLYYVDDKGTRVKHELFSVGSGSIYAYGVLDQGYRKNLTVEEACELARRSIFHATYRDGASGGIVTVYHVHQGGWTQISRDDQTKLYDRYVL

Homo sapiens = species: Homo sapiens; assay: To identify inhibition of the IFN signalling (Jak-Stat) pathway via expression of an eGFP reporter gene under the control of an IFN-stimulated response element (ISRE) containing MxA promoter.; assay type: functional; conditions: 30 µM
[7] = target: T4, Tyrosyl-tRNA synthetase, putative (Trypanosoma cruzi (strain CL Brener)) (UniProt Q4DSP6); assay: Trypanosoma cruzi tyrosyl tRNA synthetase (TcYRS) _High Tyrosine SOP; assay type: functional; conditions: 30 µM; note: in the data most compounds retested in dose-response had high values
T4 sequence (whole entry): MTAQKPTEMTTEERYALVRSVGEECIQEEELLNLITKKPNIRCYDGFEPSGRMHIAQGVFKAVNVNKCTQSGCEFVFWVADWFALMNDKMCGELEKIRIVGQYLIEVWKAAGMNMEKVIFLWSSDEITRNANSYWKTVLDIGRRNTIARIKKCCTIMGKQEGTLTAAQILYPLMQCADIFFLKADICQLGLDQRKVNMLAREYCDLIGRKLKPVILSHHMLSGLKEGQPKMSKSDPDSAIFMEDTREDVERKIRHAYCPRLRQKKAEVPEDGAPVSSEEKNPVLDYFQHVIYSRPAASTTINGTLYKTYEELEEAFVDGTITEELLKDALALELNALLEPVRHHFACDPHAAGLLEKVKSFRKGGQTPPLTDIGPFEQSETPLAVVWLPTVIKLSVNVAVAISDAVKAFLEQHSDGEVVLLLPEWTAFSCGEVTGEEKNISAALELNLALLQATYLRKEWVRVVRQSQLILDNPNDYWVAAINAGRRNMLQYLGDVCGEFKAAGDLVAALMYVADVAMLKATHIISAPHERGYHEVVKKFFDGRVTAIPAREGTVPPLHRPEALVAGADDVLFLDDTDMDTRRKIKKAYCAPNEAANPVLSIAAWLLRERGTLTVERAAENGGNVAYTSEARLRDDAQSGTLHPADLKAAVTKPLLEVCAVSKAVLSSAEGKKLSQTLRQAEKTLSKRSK

[8] = target: T4, Tyrosyl-tRNA synthetase, putative (Trypanosoma cruzi (strain CL Brener)); assay: Trypanosoma cruzi tyrosyl tRNA synthetase (TcYRS) SOP; assay type: functional; conditions: 30 µM
[9] = target: Chromo domain-containing protein 1 (Saccharomyces cerevisiae (strain ATCC 204508 / S288c) (Baker's yeast)) (UniProt P32657); assay: ScCHD-1 Enzyme Inhibition Assay; assay type: functional; conditions: 30 µM; note: in the data most compounds retested in dose-response had high values
Sequence of Chromo domain-containing protein 1 (Saccharomyces cerevisiae (strain ATCC 204508 / S288c) (Baker's yeast)) (P32657 whole entry, the tested form may be a part): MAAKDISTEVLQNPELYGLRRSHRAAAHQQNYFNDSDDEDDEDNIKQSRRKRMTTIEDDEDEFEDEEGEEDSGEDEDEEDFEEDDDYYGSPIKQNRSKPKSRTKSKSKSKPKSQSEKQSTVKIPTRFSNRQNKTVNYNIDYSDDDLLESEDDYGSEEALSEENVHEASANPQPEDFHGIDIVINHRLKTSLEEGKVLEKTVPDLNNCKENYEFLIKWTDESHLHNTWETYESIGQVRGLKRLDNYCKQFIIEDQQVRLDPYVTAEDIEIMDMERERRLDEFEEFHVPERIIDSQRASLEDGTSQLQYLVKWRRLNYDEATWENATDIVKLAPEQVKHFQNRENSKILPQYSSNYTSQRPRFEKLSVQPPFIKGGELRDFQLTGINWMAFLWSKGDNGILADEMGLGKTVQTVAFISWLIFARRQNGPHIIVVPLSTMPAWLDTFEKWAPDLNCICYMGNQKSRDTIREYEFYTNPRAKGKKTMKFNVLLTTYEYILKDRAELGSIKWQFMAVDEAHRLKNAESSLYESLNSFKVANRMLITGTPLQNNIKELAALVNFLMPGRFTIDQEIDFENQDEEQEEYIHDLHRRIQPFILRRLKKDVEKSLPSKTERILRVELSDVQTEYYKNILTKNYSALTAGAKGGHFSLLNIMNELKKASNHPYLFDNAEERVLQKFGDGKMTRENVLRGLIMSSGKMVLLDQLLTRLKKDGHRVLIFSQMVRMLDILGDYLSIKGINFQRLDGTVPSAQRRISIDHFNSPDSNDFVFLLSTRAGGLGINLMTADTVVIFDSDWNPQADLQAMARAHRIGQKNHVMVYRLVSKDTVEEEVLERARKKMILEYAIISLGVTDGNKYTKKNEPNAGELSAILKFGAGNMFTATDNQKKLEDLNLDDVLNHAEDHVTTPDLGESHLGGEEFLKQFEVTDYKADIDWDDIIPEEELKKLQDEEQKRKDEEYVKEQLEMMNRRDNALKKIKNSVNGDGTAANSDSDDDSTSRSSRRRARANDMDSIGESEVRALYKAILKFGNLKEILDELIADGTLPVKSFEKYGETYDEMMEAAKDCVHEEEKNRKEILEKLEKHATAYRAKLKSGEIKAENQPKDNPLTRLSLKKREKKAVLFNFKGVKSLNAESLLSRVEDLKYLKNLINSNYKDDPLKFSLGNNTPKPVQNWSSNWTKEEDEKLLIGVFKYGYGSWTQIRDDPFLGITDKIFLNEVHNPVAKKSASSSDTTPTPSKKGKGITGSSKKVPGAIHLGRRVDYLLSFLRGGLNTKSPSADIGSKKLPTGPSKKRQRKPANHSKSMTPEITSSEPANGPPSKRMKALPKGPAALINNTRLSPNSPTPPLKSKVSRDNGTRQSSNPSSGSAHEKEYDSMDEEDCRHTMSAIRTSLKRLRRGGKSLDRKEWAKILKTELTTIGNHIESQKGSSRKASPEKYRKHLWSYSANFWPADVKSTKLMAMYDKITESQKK

Sequence of Sialic acid-binding Ig-like lectin 9 (Homo sapiens) (Q9Y336 whole entry): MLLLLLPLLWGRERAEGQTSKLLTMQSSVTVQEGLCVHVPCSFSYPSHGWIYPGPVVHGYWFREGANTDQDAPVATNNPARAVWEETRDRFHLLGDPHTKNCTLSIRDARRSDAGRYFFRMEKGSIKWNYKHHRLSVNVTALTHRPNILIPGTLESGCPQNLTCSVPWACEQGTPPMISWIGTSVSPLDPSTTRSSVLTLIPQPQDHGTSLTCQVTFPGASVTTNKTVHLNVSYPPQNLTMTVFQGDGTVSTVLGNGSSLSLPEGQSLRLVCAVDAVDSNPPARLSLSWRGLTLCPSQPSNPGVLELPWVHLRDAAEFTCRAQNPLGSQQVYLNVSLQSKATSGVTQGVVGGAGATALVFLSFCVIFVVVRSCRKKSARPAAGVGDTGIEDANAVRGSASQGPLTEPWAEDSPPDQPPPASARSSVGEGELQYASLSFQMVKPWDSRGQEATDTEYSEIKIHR
Sequence of Protein translocase subunit SecA (Escherichia coli (strain K12)) (P10408 whole entry): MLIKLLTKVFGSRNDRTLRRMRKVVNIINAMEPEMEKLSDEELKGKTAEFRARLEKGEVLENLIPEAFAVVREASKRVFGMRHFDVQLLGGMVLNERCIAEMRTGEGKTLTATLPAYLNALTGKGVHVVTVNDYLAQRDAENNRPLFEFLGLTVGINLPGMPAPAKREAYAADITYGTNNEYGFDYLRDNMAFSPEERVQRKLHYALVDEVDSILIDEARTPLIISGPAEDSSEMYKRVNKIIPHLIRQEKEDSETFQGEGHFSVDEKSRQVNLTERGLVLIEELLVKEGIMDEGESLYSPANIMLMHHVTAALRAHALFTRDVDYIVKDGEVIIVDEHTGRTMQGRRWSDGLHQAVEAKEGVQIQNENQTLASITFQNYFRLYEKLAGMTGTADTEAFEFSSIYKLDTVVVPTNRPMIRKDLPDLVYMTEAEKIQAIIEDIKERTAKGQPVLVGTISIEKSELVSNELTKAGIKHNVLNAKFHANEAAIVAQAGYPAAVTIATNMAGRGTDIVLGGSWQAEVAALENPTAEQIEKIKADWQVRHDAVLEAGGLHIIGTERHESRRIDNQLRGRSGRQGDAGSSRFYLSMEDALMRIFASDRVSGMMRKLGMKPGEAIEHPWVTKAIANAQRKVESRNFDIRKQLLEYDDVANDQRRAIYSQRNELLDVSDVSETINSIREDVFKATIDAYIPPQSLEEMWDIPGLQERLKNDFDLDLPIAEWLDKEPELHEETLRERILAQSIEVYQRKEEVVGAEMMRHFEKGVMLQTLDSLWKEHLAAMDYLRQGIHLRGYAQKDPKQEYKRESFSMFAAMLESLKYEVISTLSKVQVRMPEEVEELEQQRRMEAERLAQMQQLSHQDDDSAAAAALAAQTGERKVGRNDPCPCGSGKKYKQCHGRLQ

Compound | Percent Effect [1] | Percent Effect [2] | Percent Effect [3] | Percent Effect [4] | Percent Effect (Trypanosoma cruzi) | Percent Effect [5] | Percent Effect [6] | Percent Effect (Homo sapiens) | Percent Effect [7] | Percent Effect [8] | Percent Effect [9]
Cn1cccc1C(=O)N1CCc2ncnc(C3CC3)c2CC1 | -4.53% | 13.3% | 9.69% | -5.45% | -5.12% | -0.699% | 21.1% | 22.4% | 0% | 6.41% | -1.35%
CC(C)(C)c1cnc(CN2CCC(c3ccnn3CCO)CC2)o1 | -2.61% | 2.53% | 7.52% | 9.51% | 7.46% | -3.42% | -3.69% | 20.2% | 3.45% | 11.4% | -1.55%
CC(C)CC1SCC(=O)Nc2c1cnn2C(C)C (configuration not stated) | -3.15% | 22.7% | 1.11% | 2.31% | 4.71% | -4.05% | 16.3% | 5.92% | 7.41% | 20.5% | -5.98%
O=C(CCn1ccccc1=O)Nc1ccc(F)c(Cl)c1 | -5.08% | 8.11% | -4.38% | 0.784% | -2.44% | 3.72% | 10.7% | -1.47% | 4.3% | 6.17% | -7.68%
CCn1c(CN2CCN(CC(N)=O)CC2)nc2c(F)cccc21 | -3.22% | 5.26% | 7.34% | 6.21% | 8.84% | -2.3% | 1.34% | -11.4% | 7.35% | 9.76% | -5.52%
O=C(CN1CC(n2cccn2)C1)NCCc1c[nH]c2ccccc12 | -3.91% | -2.7% | 143% | 3.66% | 2.69% | -0.924% | -4.13% | 10.4% | 0.99% | 11% | 7.61%
CC(C)c1nc(C2CCCN2Cc2ccno2)no1 (configuration not stated) | -2.76% | -2.6% | -0.797% | 8.93% | -2.81% | 2.13% | -1.52% | 14.5% | 2.91% | -2.44% | 4.2%
Cc1ccc(N2CCCC3(COCCN(c4nccs4)C3)C2)nn1 (configuration not stated) | 0.955% | 0% | -4.27% | 3.78% | 1.79% | 1.2% | 11.7% | -6.58% | 5.21% | 3.7% | -1.92%
CC(NC(=O)NCC1(N2CCCCC2)CCCCC1)c1nncn1C (configuration not stated) | -6.18% | 18.4% | -2.65% | 0.417% | 1.03% | 0% | -0.931% | 5.56% | 9.36% | 18.5% | -6%
Cc1ccc(CN2CCC3(CC2)CC(c2cccnc2)CO3)s1 (configuration not stated) | -5.83% | 5.41% | 1.22% | -3.96% | 0% | 7.08% | 4.65% | 0.622% | 8.91% | 11% | -2.92%
CNc1nc2c(c(C(=O)N3CCCC3)n1)CN(Cc1nccn1C)CC2 | -4.21% | 16.4% | -8.14% | 7.16% | 2.38% | -2.79% | 19.4% | 8.05% | 7.29% | 8.64% | -2.56%
Cc1nc(-c2ccccc2)sc1C(=O)NCCNc1ncccn1 | -4.03% | -2.63% | -5.12% | -0.445% | -7.94% | 4.32% | 3.98% | 8.09% | 6.4% | 11.1% | 5.7%
CC(C)Oc1cc(N2C[C@@H](C)O[C@@H](C)C2)nc(N)n1 | -1.28% | 8.11% | -16.9% | -0.905% | 0% | -17.1% | 12.8% | 3.78% | 10.1% | 12.2% | -1.35%
O=C([C@@H]1CC[C@@H]2[C@@H](CCN2Cc2cccc(F)c2)O1)N1CCCCO1 | 3% | -34.7% | 4.08% | 2.78% | -3.28% | -52.5% | 9.23% | 16.6% | 2.08% | 22.5% | -4.83%
CCc1cc(NCc2ccccc2CN2CCCC2)n2ncnc2n1 | -5.91% | 0% | -0.284% | -9.79% | -4.38% | 5.92% | 17.4% | -22.7% | 3.19% | -2.6% | -5.77%
CC(C)(C)SCCCC(=O)N1CCC(Nc2cccnn2)CC1 | -1.17% | -2.7% | -6.83% | 13.1% | 0.283% | -1.6% | -1.98% | 8.77% | 4.43% | 6.17% | 0.803%
CC(C)(C)n1cc(C(=O)N2CCCN(Cc3cccs3)CC2)cn1 | -1.01% | 5.26% | 3.41% | 2.97% | -3.57% | 3.45% | 9.19% | 14.5% | 1.47% | 9.76% | -2.3%
CCOCC(O)CN1CCN(C(=O)CC(C)(C)C)CC1 (configuration not stated) | -3.75% | -2.7% | -10.6% | 5.4% | -1.98% | 0.401% | -7.75% | 0.227% | 2.46% | 3.7% | 1.7%
CCN(CC)C(=O)c1ccc(-c2ccsc2)nc1C | -1.54% | 6.94% | 5.62% | -7.86% | -4.37% | -0.442% | 25.3% | -1.98% | 4.21% | 5.13% | -1.47%
NC(=O)C1(c2cnccn2)CCCN1Cc1cc2ccccc2o1 (configuration not stated) | -2.52% | 6.76% | 11.2% | 3.94% | -1.78% | -2.09% | 14.2% | 1.46% | 9.68% | 16.9% | -6.96%
Cn1ncc2c1CCCC2NCc1cc(Br)cs1 (configuration not stated) | -0.998% | 13% | 0.777% | -1.41% | 3.82% | 2.74% | 21.4% | 5.32% | 7.62% | 11.8% | -8.68%
CC(C)C1CN(c2ncccn2)CCC(=O)N1Cc1ccc(F)cc1 (configuration not stated) | -4.22% | 6.94% | -1.8% | -3.12% | -0.291% | 4.86% | 7.54% | 8.83% | 7.37% | 12.8% | -3.01%
